Measured values from PMC7862700, “An all-to-all approach to the identification of sequence-specific readers for epigenetic DNA modifications on cytosine”.

How the values were obtained:
Assay in all cases: DAPPL (digital affinity profiling via proximity ligation, sequencing); 10 mM Tris-HCl pH 7.5, 50 mM NaCl, 1 mM DTT, 4% glycerol, room temperature, 30 min; GST-TFs on glutathione beads, 16-mer random dsDNA library, 0.1% formaldehyde crosslink after washing; high values mean tight binding
FLI1 = target: T1, FLI1 (Homo sapiens, UniProt Q01543 1-452); details: protein: recombinant; tags: N-terminal GST; dsDNA, one strand shown
T1 sequence: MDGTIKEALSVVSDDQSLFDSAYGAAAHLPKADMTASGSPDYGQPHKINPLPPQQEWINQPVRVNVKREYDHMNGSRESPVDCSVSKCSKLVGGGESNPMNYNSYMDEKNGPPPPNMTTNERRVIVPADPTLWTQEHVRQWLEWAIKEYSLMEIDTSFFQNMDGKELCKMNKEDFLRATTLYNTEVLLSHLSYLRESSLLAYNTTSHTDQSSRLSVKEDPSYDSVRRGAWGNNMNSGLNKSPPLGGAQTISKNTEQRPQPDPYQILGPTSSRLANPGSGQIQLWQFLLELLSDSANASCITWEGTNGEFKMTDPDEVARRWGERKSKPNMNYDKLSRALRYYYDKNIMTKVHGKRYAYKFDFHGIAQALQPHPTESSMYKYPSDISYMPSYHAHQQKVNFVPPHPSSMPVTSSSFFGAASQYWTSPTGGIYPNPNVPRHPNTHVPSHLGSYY
Method in brief: (§1)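 Binding signal is defined as a hexamer's read frequency for one factor over its frequency for the tag-only sample. To obtain reads, GST-fused human transcription factors were expressed in yeast, captured on glutathione beads, barcoded with DNA and pooled with that sample. Pools met 200 nmole of a 16-mer random double-stranded DNA library in Tris/NaCl/DTT/glycerol buffer for 30 min at room temperature before washing, 0.1% formaldehyde crosslinking, proximity ligation (BsaI/T4 ligase, 1 h, 37 °C), PCR and Illumina NextSeq500 sequencing.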

ELK1 = target: T2, ELK1 (Homo sapiens, UniProt P19419 1-428); details: protein: recombinant; tags: N-terminal GST; dsDNA, one strand shown
T2 sequence: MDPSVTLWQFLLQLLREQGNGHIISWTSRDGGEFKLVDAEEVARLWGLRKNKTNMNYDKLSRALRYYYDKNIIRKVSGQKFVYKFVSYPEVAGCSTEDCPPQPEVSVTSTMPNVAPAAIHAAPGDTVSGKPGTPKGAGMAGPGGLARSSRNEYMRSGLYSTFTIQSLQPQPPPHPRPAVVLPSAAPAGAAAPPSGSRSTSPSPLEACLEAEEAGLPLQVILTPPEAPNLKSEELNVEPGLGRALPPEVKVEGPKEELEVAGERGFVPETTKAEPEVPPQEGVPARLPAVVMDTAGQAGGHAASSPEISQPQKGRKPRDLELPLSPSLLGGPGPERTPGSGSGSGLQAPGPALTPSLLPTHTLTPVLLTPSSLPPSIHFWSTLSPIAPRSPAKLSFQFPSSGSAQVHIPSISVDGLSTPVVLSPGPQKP
Method in brief: as §1

GABPA = target: T3, GABPA (Homo sapiens, UniProt Q06546 1-454); details: protein: recombinant; tags: N-terminal GST; dsDNA, one strand shown
T3 sequence: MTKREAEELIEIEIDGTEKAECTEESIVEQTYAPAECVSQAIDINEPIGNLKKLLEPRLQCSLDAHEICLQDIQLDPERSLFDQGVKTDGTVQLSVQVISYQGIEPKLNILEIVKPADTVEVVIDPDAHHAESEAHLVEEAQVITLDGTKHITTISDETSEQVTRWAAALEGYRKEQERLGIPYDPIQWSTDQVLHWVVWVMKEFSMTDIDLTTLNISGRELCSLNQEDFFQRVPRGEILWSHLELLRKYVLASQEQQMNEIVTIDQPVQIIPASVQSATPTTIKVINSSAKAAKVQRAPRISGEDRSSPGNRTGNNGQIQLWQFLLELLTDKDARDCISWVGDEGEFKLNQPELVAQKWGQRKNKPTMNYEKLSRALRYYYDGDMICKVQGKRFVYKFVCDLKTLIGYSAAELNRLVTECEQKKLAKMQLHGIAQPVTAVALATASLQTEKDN
Method in brief: as §1

ERG = target: T4, ERG (Homo sapiens, UniProt P11308 1-479); details: protein: recombinant; tags: N-terminal GST; dsDNA, one strand shown
T4 sequence: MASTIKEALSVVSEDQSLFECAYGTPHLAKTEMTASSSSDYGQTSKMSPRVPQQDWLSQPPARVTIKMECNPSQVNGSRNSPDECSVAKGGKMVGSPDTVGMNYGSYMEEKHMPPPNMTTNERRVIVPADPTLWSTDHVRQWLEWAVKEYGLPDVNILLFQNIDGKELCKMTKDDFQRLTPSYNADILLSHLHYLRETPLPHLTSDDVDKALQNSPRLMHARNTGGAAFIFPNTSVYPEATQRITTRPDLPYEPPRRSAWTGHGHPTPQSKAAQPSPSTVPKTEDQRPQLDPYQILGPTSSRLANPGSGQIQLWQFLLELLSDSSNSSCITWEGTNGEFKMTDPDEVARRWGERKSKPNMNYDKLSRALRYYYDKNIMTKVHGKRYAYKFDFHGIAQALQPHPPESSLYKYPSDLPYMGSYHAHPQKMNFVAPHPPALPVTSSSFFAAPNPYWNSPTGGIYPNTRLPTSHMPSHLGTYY
Method in brief: as §1

ELF1 = ELF1 (Homo sapiens, UniProt P32519 1-619); details: protein: recombinant; tags: N-terminal GST; dsDNA, one strand shown
Method in brief: as §1

EHF = target: T5, EHF (Homo sapiens, UniProt Q9NZC4 1-300); details: protein: recombinant; tags: N-terminal GST; dsDNA, one strand shown
T5 sequence: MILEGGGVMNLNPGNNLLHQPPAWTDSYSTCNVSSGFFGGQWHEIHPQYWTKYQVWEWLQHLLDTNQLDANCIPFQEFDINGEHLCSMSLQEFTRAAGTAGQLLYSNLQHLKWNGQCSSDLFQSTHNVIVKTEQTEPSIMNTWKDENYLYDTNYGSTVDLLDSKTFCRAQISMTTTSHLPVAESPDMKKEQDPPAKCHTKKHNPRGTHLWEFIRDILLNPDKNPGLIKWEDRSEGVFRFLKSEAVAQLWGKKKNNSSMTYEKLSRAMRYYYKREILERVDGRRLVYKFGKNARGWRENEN
Method in brief: as §1

SPI1 = SPI1 (Homo sapiens, UniProt P17947 1-270); details: protein: recombinant; tags: N-terminal GST; dsDNA, one strand shown
Method in brief: as §1

SPIB = SPIB (Homo sapiens, UniProt Q01892 1-262); details: protein: recombinant; tags: N-terminal GST; dsDNA, one strand shown
Method in brief: as §1

ELK3 = target: T6, ELK3 (Homo sapiens, UniProt P41970 1-407); details: protein: recombinant; tags: N-terminal GST; dsDNA, one strand shown
T6 sequence: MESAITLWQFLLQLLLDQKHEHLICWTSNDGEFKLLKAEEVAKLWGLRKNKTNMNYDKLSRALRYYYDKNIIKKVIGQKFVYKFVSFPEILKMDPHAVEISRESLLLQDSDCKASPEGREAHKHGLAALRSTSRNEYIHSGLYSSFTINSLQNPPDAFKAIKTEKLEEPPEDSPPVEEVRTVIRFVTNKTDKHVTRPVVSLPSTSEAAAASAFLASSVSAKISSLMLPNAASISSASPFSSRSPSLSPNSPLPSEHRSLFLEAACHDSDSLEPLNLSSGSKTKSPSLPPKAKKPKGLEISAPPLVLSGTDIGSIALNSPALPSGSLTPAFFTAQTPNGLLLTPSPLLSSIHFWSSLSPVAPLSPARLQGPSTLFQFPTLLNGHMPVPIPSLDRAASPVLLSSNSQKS
Method in brief: as §1

FEV = target: T7, FEV (Homo sapiens, UniProt Q99581 1-238); details: protein: recombinant; tags: N-terminal GST; dsDNA, one strand shown
T7 sequence: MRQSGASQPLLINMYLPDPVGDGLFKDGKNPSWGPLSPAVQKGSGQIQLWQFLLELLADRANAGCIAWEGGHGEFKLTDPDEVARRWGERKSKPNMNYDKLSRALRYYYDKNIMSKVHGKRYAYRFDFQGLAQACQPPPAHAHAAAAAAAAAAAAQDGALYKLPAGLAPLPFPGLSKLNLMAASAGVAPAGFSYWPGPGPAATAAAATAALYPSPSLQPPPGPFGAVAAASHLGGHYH
Method in brief: as §1

ETV5 = ETV5 (Homo sapiens, UniProt P41161 1-510); details: protein: recombinant; tags: N-terminal GST; dsDNA, one strand shown
Method in brief: as §1

HSF1 = HSF1 (Homo sapiens, UniProt Q00613 1-529); details: protein: recombinant; tags: N-terminal GST; chain copies: 3; dsDNA, one strand shown
Method in brief: as §1

SPIC = target: T8, SPIC (Homo sapiens, UniProt Q8N5J4 1-248); details: protein: recombinant; tags: N-terminal GST; dsDNA, one strand shown
T8 sequence: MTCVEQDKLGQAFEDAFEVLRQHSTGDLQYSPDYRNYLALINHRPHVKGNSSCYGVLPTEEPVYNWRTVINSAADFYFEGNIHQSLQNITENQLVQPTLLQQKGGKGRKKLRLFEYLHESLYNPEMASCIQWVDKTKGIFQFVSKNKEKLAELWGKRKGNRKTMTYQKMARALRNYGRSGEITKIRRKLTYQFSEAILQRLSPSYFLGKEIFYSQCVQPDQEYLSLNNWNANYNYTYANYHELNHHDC
Method in brief: as §1

ELF4 = ELF4 (Homo sapiens, UniProt Q99607 1-663); details: protein: recombinant; tags: N-terminal GST; dsDNA, one strand shown
Method in brief: as §1

ELK4 = target: T9, ELK4 (Homo sapiens, UniProt P28324-2 1-405); details: protein: recombinant; tags: N-terminal GST; dsDNA, one strand shown
T9 sequence: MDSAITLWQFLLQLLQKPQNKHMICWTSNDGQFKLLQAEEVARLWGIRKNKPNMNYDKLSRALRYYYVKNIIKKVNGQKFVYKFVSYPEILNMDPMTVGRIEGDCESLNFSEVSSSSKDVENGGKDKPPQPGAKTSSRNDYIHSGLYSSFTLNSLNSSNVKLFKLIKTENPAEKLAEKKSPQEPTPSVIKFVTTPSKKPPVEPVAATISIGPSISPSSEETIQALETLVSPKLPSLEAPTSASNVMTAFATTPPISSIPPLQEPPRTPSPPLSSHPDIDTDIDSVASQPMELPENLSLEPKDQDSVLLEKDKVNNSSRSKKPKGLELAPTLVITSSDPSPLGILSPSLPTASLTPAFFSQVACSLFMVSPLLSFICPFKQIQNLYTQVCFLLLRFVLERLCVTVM
Method in brief: as §1

ELF3 = target: T10, ELF3 (Homo sapiens, UniProt P78545 1-371); details: protein: recombinant; tags: N-terminal GST; dsDNA, one strand shown
T10 sequence: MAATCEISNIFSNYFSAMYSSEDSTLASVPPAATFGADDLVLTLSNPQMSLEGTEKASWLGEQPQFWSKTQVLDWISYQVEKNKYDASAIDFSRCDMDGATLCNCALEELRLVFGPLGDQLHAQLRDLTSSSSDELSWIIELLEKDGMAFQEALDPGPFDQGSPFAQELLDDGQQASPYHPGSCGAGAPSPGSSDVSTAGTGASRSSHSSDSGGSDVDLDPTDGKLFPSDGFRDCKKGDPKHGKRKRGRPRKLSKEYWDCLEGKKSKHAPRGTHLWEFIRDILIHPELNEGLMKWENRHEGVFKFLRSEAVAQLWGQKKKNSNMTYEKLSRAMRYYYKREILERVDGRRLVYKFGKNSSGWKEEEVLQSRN
Method in brief: as §1

CRX = CRX (Homo sapiens, UniProt O43186 1-299); details: protein: recombinant; tags: N-terminal GST; dsDNA, one strand shown
Method in brief: as §1

ETV1 = ETV1 (Homo sapiens, UniProt P50549 1-477); details: protein: recombinant; tags: N-terminal GST; dsDNA, one strand shown
Method in brief: as §1

Sequence of ETV1 (P50549 whole entry): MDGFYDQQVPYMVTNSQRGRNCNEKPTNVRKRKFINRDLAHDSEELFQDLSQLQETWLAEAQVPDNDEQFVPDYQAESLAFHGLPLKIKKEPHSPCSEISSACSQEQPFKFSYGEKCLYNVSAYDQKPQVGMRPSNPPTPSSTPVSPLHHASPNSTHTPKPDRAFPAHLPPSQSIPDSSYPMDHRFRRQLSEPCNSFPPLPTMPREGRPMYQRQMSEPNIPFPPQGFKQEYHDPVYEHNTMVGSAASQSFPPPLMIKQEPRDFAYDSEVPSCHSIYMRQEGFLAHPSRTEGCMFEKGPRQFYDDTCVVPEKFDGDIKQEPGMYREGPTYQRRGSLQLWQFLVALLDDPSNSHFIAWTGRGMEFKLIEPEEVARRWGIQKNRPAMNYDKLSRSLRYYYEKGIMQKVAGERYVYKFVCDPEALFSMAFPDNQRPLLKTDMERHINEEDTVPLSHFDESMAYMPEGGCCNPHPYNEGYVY
Sequence of SPIB (Q01892 whole entry): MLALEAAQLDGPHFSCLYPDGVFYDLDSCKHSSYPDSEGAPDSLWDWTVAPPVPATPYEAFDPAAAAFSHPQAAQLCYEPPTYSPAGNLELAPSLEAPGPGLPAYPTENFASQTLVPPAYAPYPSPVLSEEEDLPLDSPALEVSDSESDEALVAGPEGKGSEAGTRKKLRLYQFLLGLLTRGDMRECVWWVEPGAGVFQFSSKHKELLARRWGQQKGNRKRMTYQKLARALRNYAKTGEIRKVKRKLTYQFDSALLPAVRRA
Sequence of ELF4 (Q99607 whole entry): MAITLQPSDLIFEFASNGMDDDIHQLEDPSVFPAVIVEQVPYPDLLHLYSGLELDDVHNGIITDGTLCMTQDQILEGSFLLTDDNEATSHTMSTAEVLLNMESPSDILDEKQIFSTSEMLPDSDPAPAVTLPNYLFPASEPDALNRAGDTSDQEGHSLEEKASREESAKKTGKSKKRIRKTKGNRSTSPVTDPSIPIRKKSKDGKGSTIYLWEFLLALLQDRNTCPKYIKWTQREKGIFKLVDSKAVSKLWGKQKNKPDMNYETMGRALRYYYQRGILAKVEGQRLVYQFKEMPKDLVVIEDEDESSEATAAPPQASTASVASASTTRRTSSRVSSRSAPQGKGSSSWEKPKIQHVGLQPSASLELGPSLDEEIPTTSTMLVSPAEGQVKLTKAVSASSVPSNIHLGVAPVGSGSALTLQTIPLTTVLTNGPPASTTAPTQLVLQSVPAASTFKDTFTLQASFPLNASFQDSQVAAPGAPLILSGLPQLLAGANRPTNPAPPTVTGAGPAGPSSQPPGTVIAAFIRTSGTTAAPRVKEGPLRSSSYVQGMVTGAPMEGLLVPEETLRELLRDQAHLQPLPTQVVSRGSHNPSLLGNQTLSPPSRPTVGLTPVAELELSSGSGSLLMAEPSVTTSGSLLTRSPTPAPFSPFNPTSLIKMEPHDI
Sequence of HSF1 (Q00613 whole entry): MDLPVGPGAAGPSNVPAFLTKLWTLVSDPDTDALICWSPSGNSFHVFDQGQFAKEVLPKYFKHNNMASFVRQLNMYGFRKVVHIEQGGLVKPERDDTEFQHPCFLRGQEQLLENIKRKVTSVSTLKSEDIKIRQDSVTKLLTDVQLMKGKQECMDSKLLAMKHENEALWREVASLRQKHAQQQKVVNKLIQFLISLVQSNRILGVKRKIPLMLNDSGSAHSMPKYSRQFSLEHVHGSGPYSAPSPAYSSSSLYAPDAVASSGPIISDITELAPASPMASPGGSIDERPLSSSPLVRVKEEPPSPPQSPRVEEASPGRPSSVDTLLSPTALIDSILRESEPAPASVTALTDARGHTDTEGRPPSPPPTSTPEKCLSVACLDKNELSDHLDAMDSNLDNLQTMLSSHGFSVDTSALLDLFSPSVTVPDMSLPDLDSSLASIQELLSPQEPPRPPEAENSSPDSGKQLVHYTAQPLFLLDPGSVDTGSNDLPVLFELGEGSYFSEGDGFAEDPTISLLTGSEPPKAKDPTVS
Sequence of ETV5 (P41161 whole entry): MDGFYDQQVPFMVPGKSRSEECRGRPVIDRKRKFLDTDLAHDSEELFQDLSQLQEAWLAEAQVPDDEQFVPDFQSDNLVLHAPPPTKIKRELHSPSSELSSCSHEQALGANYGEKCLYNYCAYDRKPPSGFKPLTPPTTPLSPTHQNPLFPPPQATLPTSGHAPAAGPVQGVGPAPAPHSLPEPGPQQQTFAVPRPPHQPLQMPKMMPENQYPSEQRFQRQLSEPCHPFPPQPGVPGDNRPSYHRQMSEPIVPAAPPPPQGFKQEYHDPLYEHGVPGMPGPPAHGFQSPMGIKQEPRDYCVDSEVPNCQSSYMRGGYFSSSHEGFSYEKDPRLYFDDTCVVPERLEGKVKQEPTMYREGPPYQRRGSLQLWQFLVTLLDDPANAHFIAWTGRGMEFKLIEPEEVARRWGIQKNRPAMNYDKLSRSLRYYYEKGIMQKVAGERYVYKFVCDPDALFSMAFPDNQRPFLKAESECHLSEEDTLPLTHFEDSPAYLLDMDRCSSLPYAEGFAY
Sequence of ELF1 (P32519 whole entry): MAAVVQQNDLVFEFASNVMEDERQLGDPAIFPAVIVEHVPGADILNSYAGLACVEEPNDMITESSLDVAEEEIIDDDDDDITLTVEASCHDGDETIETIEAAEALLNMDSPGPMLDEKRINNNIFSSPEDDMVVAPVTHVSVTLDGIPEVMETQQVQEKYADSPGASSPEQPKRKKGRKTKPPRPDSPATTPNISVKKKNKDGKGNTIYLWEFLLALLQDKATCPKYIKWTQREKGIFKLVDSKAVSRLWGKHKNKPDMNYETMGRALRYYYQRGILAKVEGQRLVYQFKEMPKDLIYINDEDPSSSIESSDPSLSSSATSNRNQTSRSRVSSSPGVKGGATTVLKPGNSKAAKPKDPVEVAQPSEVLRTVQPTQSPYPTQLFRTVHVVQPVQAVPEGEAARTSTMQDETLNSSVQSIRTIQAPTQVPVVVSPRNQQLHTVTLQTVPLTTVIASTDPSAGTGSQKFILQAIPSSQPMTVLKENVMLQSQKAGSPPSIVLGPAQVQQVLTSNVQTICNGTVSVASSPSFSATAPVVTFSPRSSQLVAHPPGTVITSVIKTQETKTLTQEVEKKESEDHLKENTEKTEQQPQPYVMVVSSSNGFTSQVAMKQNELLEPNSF
Sequence of CRX (O43186 whole entry): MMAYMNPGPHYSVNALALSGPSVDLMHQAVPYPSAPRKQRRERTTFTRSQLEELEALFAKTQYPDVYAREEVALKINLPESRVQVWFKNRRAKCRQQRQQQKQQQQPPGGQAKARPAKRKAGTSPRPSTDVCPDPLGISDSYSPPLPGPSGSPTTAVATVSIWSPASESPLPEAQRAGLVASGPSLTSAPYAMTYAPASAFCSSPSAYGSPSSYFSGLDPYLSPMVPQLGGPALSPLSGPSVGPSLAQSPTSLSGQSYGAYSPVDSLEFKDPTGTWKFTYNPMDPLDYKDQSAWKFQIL

AACGTT
binding signal (FLI1): 1.07 fold enrichment (6-mer frequency, TF over GST control) | binding signal (ELK1): 1.15 fold enrichment (6-mer frequency, TF over GST control) | binding signal (GABPA): 1.04 fold enrichment (6-mer frequency, TF over GST control) | binding signal (ERG): 1.15 fold enrichment (6-mer frequency, TF over GST control) | binding signal (ELF1): 1.14 fold enrichment (6-mer frequency, TF over GST control) | binding signal (EHF): 1.09 fold enrichment (6-mer frequency, TF over GST control) | binding signal (SPI1): 1.06 fold enrichment (6-mer frequency, TF over GST control) | binding signal (SPIB): 1.15 fold enrichment (6-mer frequency, TF over GST control) | binding signal (ELK3): 1.28 fold enrichment (6-mer frequency, TF over GST control) | binding signal (FEV): 1.08 fold enrichment (6-mer frequency, TF over GST control) | binding signal (ETV5): 1.07 fold enrichment (6-mer frequency, TF over GST control) | binding signal (HSF1): 1.32 fold enrichment (6-mer frequency, TF over GST control) | binding signal (SPIC): 1.23 fold enrichment (6-mer frequency, TF over GST control) | binding signal (ELF4): 1.14 fold enrichment (6-mer frequency, TF over GST control) | binding signal (ELK4): 1.02 fold enrichment (6-mer frequency, TF over GST control) | binding signal (ELF3): 1.05 fold enrichment (6-mer frequency, TF over GST control) | binding signal (CRX): 1.02 fold enrichment (6-mer frequency, TF over GST control) | binding signal (ETV1): 1.1 fold enrichment (6-mer frequency, TF over GST control)
